Measurements from PubChem BioAssay (NCATS).
Results filed as inconclusive are left out. The source made the active and inactive calls. Calls come from the whole dose curve; as a rule, active = well fitted cell-killing curve with a large enough effect; inconclusive = small, poorly fitted or top-dose-only effect, or effect the other way; inactive = flat fitted curve, though single readings scatter.

Columns and labels:
Test in all cases: Primary qHTS to identify gynecologic anti-cancer compounds using libraries of approved drugs and bioactive compounds (AID 1345084); note: nearly all actives have a fitted effect of over 55% in size
C33A = details: Gynecologic cancer cell panel viability, ATPlite luminescence, 48 h; series mostly up to 57.5 µM
Outline: (§1)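 Luminescence from the ATPlite ATP-monitoring reagent indicates viable cell number; lower signal means cytotoxicity. Cells received compound 16 h after seeding and were exposed for 48 h across five concentrations.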

CAOV3 = details: Gynecologic cancer cell panel viability, ATPlite luminescence, 48 h; series mostly up to 57.5 µM
Outline: as §1

CASKI = details: Gynecologic cancer cell panel viability, ATPlite luminescence, 48 h; series mostly up to 57.5 µM
Outline: as §1

Es-2 = details: Gynecologic cancer cell panel viability, ATPlite luminescence, 48 h; series mostly up to 57.5 µM
Outline: as §1

HeLa = details: Gynecologic cancer cell panel viability, ATPlite luminescence, 48 h; series mostly up to 57.5 µM
Outline: as §1

Hek293T = details: Gynecologic cancer cell panel viability, ATPlite luminescence, 48 h, control line for the selectivity index; series mostly up to 57.5 µM
Outline: as §1

JEG-3 = details: Gynecologic cancer cell panel viability, ATPlite luminescence, 48 h; series mostly up to 57.5 µM
Outline: as §1

OV90 = details: Gynecologic cancer cell panel viability, ATPlite luminescence, 48 h; series mostly up to 57.5 µM
Outline: as §1

PA-1 = details: Gynecologic cancer cell panel viability, ATPlite luminescence, 48 h; series mostly up to 57.5 µM
Outline: as §1

Tov-21-G = details: Gynecologic cancer cell panel viability, ATPlite luminescence, 48 h; series mostly up to 57.5 µM
Outline: as §1

Tov112D = details: Gynecologic cancer cell panel viability, ATPlite luminescence, 48 h; series mostly up to 57.5 µM
Outline: as §1

SKOV3 = details: Gynecologic cancer cell panel viability, ATPlite luminescence, 48 h; series mostly up to 57.5 µM
Outline: as §1
% is set by controls: 0 for no effect and ±100 for the full control effect.

CC(NC(=O)CCc1nc2ccccc2c(=O)[nH]1)c1ccccc1 (stereo unspecified)
inactive: Potency (C33A) | Potency (CAOV3) | Potency (CASKI) | Potency (Es-2) | Potency (HeLa) | Potency (Hek293T) | Potency (JEG-3) | Potency (OV90) | Potency (PA-1) | Potency (Tov-21-G) | Potency (Tov112D)

CC(C)(O)c1ccc2c(c1)C(O)C[C@H]1[C@](C)(C(=O)O)CCC[C@]21C (stereo partly specified)
inactive: Potency (C33A) | Potency (CAOV3) | Potency (CASKI) | Potency (Es-2) | Potency (HeLa) | Potency (Hek293T) | Potency (JEG-3) | Potency (OV90) | Potency (PA-1) | Potency (Tov-21-G) | Potency (Tov112D)

COC1C(=O)CCC2(CO2)C1(O)C1(C)OC1CC=C(C)C (stereo unspecified)
inactive: Potency (C33A) | Potency (CAOV3) | Potency (CASKI) | Potency (Es-2) | Potency (HeLa) | Potency (Hek293T) | Potency (JEG-3) | Potency (OV90) | Potency (PA-1) | Potency (SKOV3) | Potency (Tov112D)

c1ccc(N2CCN(CCc3nn[nH]n3)CC2)cc1
inactive: Potency (C33A) | Potency (CAOV3) | Potency (CASKI) | Potency (Es-2) | Potency (HeLa) | Potency (Hek293T) | Potency (JEG-3) | Potency (OV90) | Potency (PA-1) | Potency (Tov-21-G) | Potency (Tov112D)

COc1nc2sc(C(=O)NC3CC3)c(N)c2c(C)c1Cl
inactive: Potency (C33A) | Potency (CAOV3) | Potency (CASKI) | Potency (Es-2) | Potency (HeLa) | Potency (Hek293T) | Potency (JEG-3) | Potency (OV90) | Potency (PA-1) | Potency (Tov-21-G) | Potency (Tov112D)

Cc1ccccc1CN1C2=NCCN2C(=O)C2=C1CCN(Cc1ccccc1)C2
inactive: Potency (C33A) | Potency (CAOV3) | Potency (CASKI) | Potency (Es-2) | Potency (HeLa) | Potency (Hek293T) | Potency (JEG-3) | Potency (OV90) | Potency (PA-1) | Potency (Tov-21-G) | Potency (Tov112D)

C[C@@H]1O[C@@H](O[C@H]2[C@H](O)[C@@H](O[C@@H]3O[C@H](CO)[C@@H](O)[C@H](O[C@@H]4O[C@H](CO)[C@@H](O)[C@H](O)[C@H]4O)[C@H]3O)[C@H](O[C@H]3CC[C@@]4(C)C(=CC[C@@H]5C4CC[C@@]4(C)C5C[C@@H]5OC6(CC[C@@](C)(CO[C@@H]7O[C@H](CO)[C@@H](O)[C@H](O)[C@H]7O)O6)[C@@H](C)[C@@H]54)C3)O[C@@H]2CO)[C@H](O)[C@H](O)[C@H]1OC1OC(CO)C(O)C(O)C1O (stereo partly specified)
inactive: activity change, negative = cytotoxicity (C33A) 0.138% [at 6.55 µM] | activity change, negative = cytotoxicity (CAOV3) 7.26% [at 6.55 µM] | activity change, negative = cytotoxicity (CASKI) -16.9% [at 6.55 µM] | activity change, negative = cytotoxicity (Es-2) -3.32% [at 6.55 µM] | activity change, negative = cytotoxicity (HeLa) -0.928% [at 6.55 µM] | activity change, negative = cytotoxicity (Hek293T) 3.68% [at 6.55 µM] | activity change, negative = cytotoxicity (JEG-3) 1.09% [at 6.55 µM] | activity change, negative = cytotoxicity (OV90) -1.64% [at 6.55 µM] | activity change, negative = cytotoxicity (PA-1) 10.2% [at 6.55 µM] | activity change, negative = cytotoxicity (SKOV3) -3.09% [at 6.55 µM] | activity change, negative = cytotoxicity (Tov-21-G) -0.0744% [at 6.55 µM] | activity change, negative = cytotoxicity (Tov112D) 5.26% [at 6.55 µM]

CC1OC(OC2C(OC3C(O[C@H]4CC[C@@]5(C)C(CC[C@]6(C)C5C(=O)C=C5C7CC(C)(C)CC(O)[C@]7(C)CC[C@]56C)C4(C)C)OC(C(=O)O)C(O)C3O)OCC(O)C2O)C(O)C(O)C1O (stereo partly specified)
inactive: activity change, negative = cytotoxicity (C33A) -11.1% [at 11.6 µM] | activity change, negative = cytotoxicity (CAOV3) -11.1% [at 11.6 µM] | activity change, negative = cytotoxicity (CASKI) -7.33% [at 11.6 µM] | activity change, negative = cytotoxicity (Es-2) -2.72% [at 11.6 µM] | activity change, negative = cytotoxicity (HeLa) 6.46% [at 11.6 µM] | activity change, negative = cytotoxicity (Hek293T) -13.7% [at 11.6 µM] | activity change, negative = cytotoxicity (JEG-3) -7.16% [at 11.6 µM] | activity change, negative = cytotoxicity (OV90) -4.31% [at 11.6 µM] | activity change, negative = cytotoxicity (PA-1) -3.12% [at 11.6 µM] | activity change, negative = cytotoxicity (Tov-21-G) 2.59% [at 11.6 µM] | activity change, negative = cytotoxicity (Tov112D) -1.77% [at 11.6 µM]

CC[C@H]1OC(=O)[C@](C)(F)C(=O)[C@H](C)[C@@H](O[C@@H]2O[C@H](C)C[C@H](N(C)C)[C@H]2O)[C@](C)(OC)C[C@@H](C)C(=O)[C@@H](C)[C@H]2N(CCCCn3cc(-c4cccc(N)c4)nn3)C(=O)O[C@]12C
inactive: Potency (C33A) | Potency (CAOV3) | Potency (CASKI) | Potency (Es-2) | Potency (HeLa) | Potency (Hek293T) | Potency (JEG-3) | Potency (OV90) | Potency (PA-1) | Potency (SKOV3) | Potency (Tov112D)

CC(=O)OC1CC2C3(C)CCC(OC(=O)CC(=O)O)C(C)(C)C3CCC2(C)C2(C)CCC(C3(C)CCC(=O)O3)C12 (stereo unspecified)
inactive: Potency (C33A) | Potency (CAOV3) | Potency (CASKI) | Potency (Es-2) | Potency (HeLa) | Potency (Hek293T) | Potency (JEG-3) | Potency (OV90) | Potency (PA-1) | Potency (Tov-21-G) | Potency (Tov112D)

CC1OC(OC2C(O)C(OC3CCC4(C)C(CCC5(C)C4CC=C4C6CC(C)(COC7OC(CO)C(O)C(O)C7O)CC(O)C6(C)CCC45C)C3(C)C)OC(C(=O)O)C2O)C(O)C(O)C1OC1OCC(O)C(O)C1O (stereo unspecified)
inactive: activity change, negative = cytotoxicity (C33A) 5.66% [at 11.6 µM] | activity change, negative = cytotoxicity (CAOV3) -0.364% [at 11.6 µM] | activity change, negative = cytotoxicity (CASKI) -2.68% [at 11.6 µM] | activity change, negative = cytotoxicity (Es-2) 8.83% [at 11.6 µM] | activity change, negative = cytotoxicity (HeLa) 12.4% [at 11.6 µM] | activity change, negative = cytotoxicity (Hek293T) 11.9% [at 11.6 µM] | activity change, negative = cytotoxicity (JEG-3) 10.4% [at 11.6 µM] | activity change, negative = cytotoxicity (OV90) 0.532% [at 11.6 µM] | activity change, negative = cytotoxicity (PA-1) 13.5% [at 11.6 µM] | activity change, negative = cytotoxicity (SKOV3) 37.6% [at 11.6 µM] | activity change, negative = cytotoxicity (Tov-21-G) 6.66% [at 11.6 µM] | activity change, negative = cytotoxicity (Tov112D) 7.29% [at 11.6 µM]

CC(C)=CCC(O)/C(C)=C/CO[C@@H]1O[C@H](CO)[C@@H](O)[C@H](O)[C@H]1O (stereo partly specified)
inactive: Potency (C33A) | Potency (CAOV3) | Potency (CASKI) | Potency (Es-2) | Potency (HeLa) | Potency (Hek293T) | Potency (JEG-3) | Potency (OV90) | Potency (PA-1) | Potency (Tov-21-G) | Potency (Tov112D)

O=C(Cc1ccc(-c2ccccc2)cc1)NC1CCC1
inactive: Potency (C33A) | Potency (CAOV3) | Potency (CASKI) | Potency (Es-2) | Potency (HeLa) | Potency (Hek293T) | Potency (JEG-3) | Potency (OV90) | Potency (PA-1) | Potency (Tov-21-G) | Potency (Tov112D)

CCC(=O)O[C@H]1C(C)(C)[C@H]([C@@H](O)C(=O)OC)[C@]2(C)C(=O)[C@@]1(O)[C@H]1O[C@]13C1CC(=O)O[C@@H](c4ccoc4)[C@]1(C)CCC32 (stereo partly specified)
inactive: Potency (C33A) | Potency (CAOV3) | Potency (CASKI) | Potency (Es-2) | Potency (HeLa) | Potency (Hek293T) | Potency (JEG-3) | Potency (OV90) | Potency (PA-1) | Potency (Tov-21-G) | Potency (Tov112D)
